The sample as a whole holds a higher share of hits than the screen did.
Giardia FBPA inh – Giardia lamblia aldolase inhibition. purified Giardia FBPA. Potency, µM (series often up to 59.6 µM), for inactives: at the highest dose activity, negative = inhibition, usual class: inhibitors. 290,000 compounds, 0.71% hits. AID 2451; note: potency is the fitted concentration of half-maximal effect; % is set by controls: 0 for no effect and ±100 for the full control effect; nearly all actives have a fitted effect of over 55% in size
Target sequence (A8B2U2 whole entry, looked up): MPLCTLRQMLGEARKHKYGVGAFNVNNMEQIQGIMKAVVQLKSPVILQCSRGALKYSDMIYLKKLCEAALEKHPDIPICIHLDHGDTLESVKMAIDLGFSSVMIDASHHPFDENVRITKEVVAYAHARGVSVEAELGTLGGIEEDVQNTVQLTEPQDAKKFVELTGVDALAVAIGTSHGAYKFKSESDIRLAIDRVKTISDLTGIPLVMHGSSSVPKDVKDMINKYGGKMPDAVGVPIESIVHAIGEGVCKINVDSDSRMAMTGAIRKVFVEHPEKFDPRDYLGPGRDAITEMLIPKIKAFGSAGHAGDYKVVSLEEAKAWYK
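40 nM FBPA preincubated 10 min at RT with compound (up to 57.5 uM final), then substrate plus GAPDH/TPI/NAD/arsenate coupling and diaphorase/resazurin added. Fluorescence read after 20 min at RT, 525/598 nm.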
Sm TGR inh – blocks Schistosoma mansoni thioredoxin glutathione reductase; Q962Y6; purified TGR, DTNB reduction, TNB absorbance 405 nm; 360,000 compounds, 3% hits; Potency, µM (titrated, usually from 114 µM), for inactives: at the top dose activity change, negative = inhibition, hits mostly inhibitors; note: potency is the fitted concentration of half-maximal effect; % is set by controls: 0 for no effect and ±100 for the full control effect; nearly all actives have a fitted effect of over 60% in size
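TGR 20 nM + NADPH 100 uM (dispensed conc.), cpd preinc 15 min RT; start with NADPH (500 uM addition) then DTNB (15 mM addition). Kinetic TNB absorbance, 405 nm filter. Four-parameter Hill fit across titration.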
Shiga inhibitor – blocks Shiga toxin action in Vero cells; Vero cells, Shiga toxin protein synthesis inhibition reporter; 290,000 compounds, 9.2% hits; inhibition, % at 38.7 µM; in the data active = inhibition mostly above about 28%, no sharp cut-off; inactive = mostly below about 43%; note: 0% is about no effect
Tb PYK inh – blocks Trypanosoma brucei pyruvate kinase | TbPYK enzyme, Kinase-Glo Plus ATP luminescence, 45 min | Potency, µM (series often up to 76.8 µM), without a hit: at the highest dose activity, negative = inhibition, usual class: inhibitors | 410,000 compounds, 0.12% hits | AID 624173; note: potency is the fitted concentration of half-maximal effect; % is set by controls: 0 for no effect and ±100 for the full control effect; nearly all actives have a fitted effect of over 50% in size
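Readout: single end-point luminescence (Kinase-Glo Plus, 10 min). Reaction conditions were TbPYK/substrate plus 130 uM ADP, 45 min at RT, pH 7.2 TEA buffer. No-enzyme wells served as controls, and data were normalized before concentration-response fitting.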
LmPK inhibitor – LmPK (Leishmania mexicana) enzyme inhibition; AID 1721; 290,000 compounds, 0.37% hits; Q27686; Potency, µM (top dose mostly 57.5 µM), inactives show at the top dose activity change, negative = inhibition, hits mostly inhibitors; purified LmPK, Kinase-Glo ATP luminescence, 1 h; note: potency is the fitted concentration of half-maximal effect; % is set by controls: 0 for no effect and ±100 for the full control effect
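Purified LmPK (0.1 nM) converted ADP (0.1 mM) to ATP with PEP (0.5 mM) in imidazole buffer pH 7.2 with KCl and MgCl2, 1 h at room temperature. ATP was read by Kinase-Glo luminescence; data normalized to uninhibited and no-enzyme controls.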
CHX counter – affects cycloheximide protein synthesis inhibition readout, counter-screen; cell reporter, cycloheximide protein synthesis inhibition counterscreen; max response, %; 300,000 compounds, 12% hits; AID 2314; in the data active = max response mostly above about 13%, no sharp cut-off; inactive = mostly below about 14%; note: read at 38.3 µM for the half of the compounds with a filed dose; 0% is about no effect
An asterisk follows results filed as active; u = inconclusive; x = no result shown; + = active, no number; ! = not confirmed by another sample; [ ] = another dose, or the depositor's remark. Unless noted, calls come from the whole dose curve; as a rule, active = well fitted curve in the direction sought with a large enough effect; inconclusive = small, poorly fitted or top-dose-only effect, or another doubt; inactive = no such curve, though single readings can be large; an effect the other way counts as inactive or inconclusive.

SMILES	Giardia FBPA inh	Sm TGR inh	Shiga inhibitor	Tb PYK inh	LmPK inhibitor	CHX counter
Cc1ccc(/C=N/NC(=O)c2ccoc2C)s1	-1%	-9%	+	-13%	14µM*	70*
Nc1sc2c(c1C(=O)NC1CCS(=O)(=O)C1)CCCC2 (stereo not drawn)	u	22µM*	-17	u	-3%	-3
Cc1cc(C)cc(-n2c(SCC(N)=O)nc3c(oc4ccccc43)c2=O)c1	x	-5%	x	0%	x	x
CN(C(=O)c1cc2c(=O)oc3ccccc3c2s1)c1ccc(F)cc1	x	-5%	x	-1%	x	x
COc1ccccc1N1CCN(C(CNC(=O)C(=O)NCCCN(C)C)c2cccnc2)CC1 (stereo not drawn)	x	-1%	x	1%	x	x
Cc1ccc(/C=N/n2c(-c3cccc(Cl)c3)n[nH]c2=S)o1	3%	-2%	8	u	1%	-2
Cc1nc2cc(N=NC3=C(O)CCCC3=O)ccc2s1	-4%	-26%	89*	-6%	-25%	61*
O=C(CCCC(=O)N1CCN(c2ccccc2F)CC1)N1CCN(c2ccccc2F)CC1	0%	-23%	-15	-6%	2%	4
CCC[C@H]1CN(c2ccc(OC)cc2)C(=O)[C@@H]1CC(=O)NC	x	x	x	2%	x	x
CCOc1ccc(NC(=O)Cn2nc3c(cc2=O)CC(C)CC3)cc1 (stereo not drawn)	x	6%	x	2%	x	x
CC(=O)c1ccc(NC(=O)c2ccc(NC(=O)CCS(=O)(=O)c3cccs3)cc2)cc1	-2%	6%	192*	0%	2%	18*
COc1ccc(NC(=O)OC(CN2CCCCC2)C(F)(F)F)cc1 (stereo not drawn)	-2%	0%	21	4%	-9%	21*
O=C(Cc1ccccc1)NCC1CCCO1 (stereo not drawn)	0%	1%	-12	2%	-6%	-2
CCCCc1ccc(/C=C2\C(=O)c3ccccc3C(O)=C2C(=O)OCC)cc1	u	11µM*	30*	x	-19%	16*
CCN1C(=NCc2cc(OC)c(OC)c(OC)c2)N[C@@H](c2cccc(F)c2)C(C(=O)OC)=C1C	4%	-20%	10	x	-7%	-2
O=C(NCc1ccco1)c1cc(-c2ccncc2)nc2ccccc12	6%	-32%	-16	-1%	4%	-6
C=CCNC(=O)COCc1cc(-c2ccc3c(c2)OCO3)on1	11%	10%	39*	1%	5%	27*
CCOC(=O)C1CCN(c2nc3c(S(=O)(=O)c4ccccc4)nnn3c3ccc(Cl)cc23)CC1	x	5%	x	5%	x	x
COc1ccc(Cl)cc1NC(=O)c1c(NCc2ccc(C)o2)sc2c1CCCC2	x	28µM*	x	u	x	x
Cc1nn(CC(=O)NC2C(=O)N3C(C(=O)O)=C(CSc4nnnn4C)CSC23)cc1Br (stereo not drawn)	u	20µM*	-7	-1%	21%	-5
COc1cc(O)c2c(c1)OC(C)(C)CC2=O	8%	-3%	12	2%	1%	-1
COc1ccc(CNC(=O)c2cc(-c3ccc(C)c(C)c3)n[nH]2)cc1	x	4%	x	-4%	x	x
Cc1ccc(C(=O)NCCSC(C)(C)C)cc1[N+](=O)[O-]	1%	-9%	95*	0%	2%	54*
COc1cc(C)ccc1OCc1cc(C(=O)N2CCC(c3ccc(F)cc3)C2)no1 (stereo not drawn)	x	-6%	113*	0%	0%	58*
COc1ccc(NC(=O)c2ccccn2)cc1	-4%	-26%	19	-29%	11µM*	24
SMILES	Giardia FBPA inh	Sm TGR inh	Shiga inhibitor	Tb PYK inh	LmPK inhibitor	CHX counter
COc1ccc(/C=C/C(=O)O/N=C(\N)c2ccccc2)cc1OC	2%	-4%	28*	5%	-3%	36*
CC(=O)Nc1cccc(NC(=O)CCn2c(=O)sc3ccccc32)c1	4%	-4%	-4	4%	5%	-3
O=C(c1ccc(-c2ccccc2)cc1)C1CCCN(Cc2ccn[nH]2)C1 (stereo not drawn)	3%	24%	10	-7%	2%	1
CSc1cccc(NC(C)=O)c1	-1%	8%	6	3%	-2%	-1
O=C(O)CCc1ccc(-c2cccs2)n1-c1ccc(C(=O)O)cc1	3%	7.9µM*	19	-20%	0%	1
Cc1ccc(C(=O)N/C(=C\c2cn(C)c3ccccc23)C(=O)NCCCN2CCOCC2)cc1	x	-12%	11	-7%	9%	-1
CNC(=O)c1ccc(NC(=O)c2ccccc2OCc2c(C)noc2C)cc1	x	x	x	5%	x	x
CS(=O)(=O)N(CC(=O)NC1CC2CCC1C2)c1ccc(Oc2ccccc2)cc1 (stereo not drawn)	-7%	3%[57.1 µM]	38	-15%	-5%	15*
COc1ccc(-c2nsc3c(N4CCCCC4C)ncnc23)cc1 (stereo not drawn)	0%	x	3	4%	-7%	14
O=C(c1cc2cc(Cl)ccc2o1)N1CCCC1	5%	-10%	89*	6%	-3%	49*
OCCN1CCN(Cc2cc(Cl)c3cccnc3c2O)CC1	u	45µM*	-12	-7%	3%	-3
CCOc1ccc(-c2cc(-c3nc(-c4ccc(C)cc4)no3)[nH]n2)cc1	x	16%	x	4%	x	x
c1ccc(-c2nnc(-c3c[nH]c4ccccc34)nc2-c2ccccc2)cc1	-2%	10%	-3	-1%	1%	0
Cc1ccc(Nc2c(-c3c[nH]c4ccccc34)nc3ccccn23)cc1	x	2%	x	-4%	x	x
CC(=O)N(Cc1cccnc1)c1nc2ccc(F)cc2s1	x	6%	x	-3%	x	x
Cc1ccc(S(=O)(=O)N2CCCN(Cc3nc4ccccc4c(=O)[nH]3)CC2)cc1	x	45µM*	x	-1%	x	x
CN(CC(=O)Nc1ccccc1Br)C(=O)CCc1ccccc1	-1%	0%	-12	6%	0%	-3
CCCN1CCC(=O)N([C@H](CSc2ccc(C)cc2)c2ccccc2)CC1	-1%	45µM*	46*	1%	7%	23*
Cc1csc(NC(=O)c2cncc(Br)c2)n1	-9%	6%	57	4%	-7%	53*
CCCOc1ccccc1N1C(=O)CC(N(O)c2ccccc2)C1=O (stereo not drawn)	-1%	-14%	28	0%	6%	14*
C=C(CC[C@@H](C)[C@H]1CCC2[C@]1(C)CC[C@]13C[C@@]14CCC(OC(=O)/C=C/c1ccc(O)c(OC)c1)C(C)(C)[C@@H]4CC[C@@]23C)C(C)C (stereo partly drawn)	x	x	x	-8%	x	x
Cc1cc(C(=O)N2CCN(S(=O)(=O)c3ccc(F)c(Cl)c3)CC2)c(C)o1	x	-7%	x	-4%	x	x
Cn1c(/C=N/Nc2nc3ccccc3[nH]2)nc2ccccc21	-3%	-4%	154*	2%	-23%	34*
N#Cc1ccccc1NC(=O)COc1ccc2c(c1)OCO2	4%	-6%	93*	0%	0%	47*
